Reference: PubChem BioAssay (NCATS)
Inconclusive results are not listed. Entries that show only a call come without a potency. Activity calls are given as the source filed them. Unless noted, the call rests on the fitted dose curve; in most records, active means well fitted curve in the direction sought with a large enough effect; inconclusive means small, poorly fitted or top-dose-only effect, or another doubt; inactive means no such curve, though single readings can be large; an effect the other way counts as inactive or inconclusive.

Tests used:
[1] = target: Metallo-beta-lactamase type 2 (Klebsiella pneumoniae) (UniProt C7C422); experiment: qHTS to identify inhibitors of the New Delhi Metallo-beta-lactamase (NDM): assay validation screen against the NCATS LOPAC Collection (AID 1794843); further: potency means the concentration at half of the fitted maximal effect;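 on activity change, negative = inhibition: nitrocefin turnover by NDM-1 measured as 485 nm absorbance at plateau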
Method in brief: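 NDM-1 at 2 nM final in 50 mM HEPES pH 7.0 with 1 uM ZnSO4 and 0.01% Tween20 was preincubated with library compounds in DMSO. Nitrocefin (50 uM stock) was then added, and absorbance at 485 nm was read at the kinetic plateau.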

[2] = target: Glutathione peroxidase 1 (Homo sapiens) (UniProt P07203); experiment: Primary qHTS Assay for Inhibitors of Recombinant Selenoprotein Glutathione Peroxidase 1 (GPX1) (AID 1845191); further: nearly all actives have a fitted effect of over 65% in size; further: potency means the concentration at half of the fitted maximal effect
Method in brief: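 10 nM GPX1 + cpd, 30 min RT; start w/ 1 mM GSH, 0.5 mM cumene hydroperoxide, 0.5 mM NADPH, 100 nM GR, 0.01% BSA; buffer 50 mM Tris-HCl pH 7.5, 2 mM EDTA, 150 mM NaCl; Fl 340/450, 0 & 15 min.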

[3] = target: Phospholipid hydroperoxide glutathione peroxidase GPX4 (Homo sapiens) (UniProt P36969); experiment: Primary qHTS Assay for Inhibitors of Recombinant Selenoprotein Glutathione Peroxidase 4 (GPX4) (AID 1845192); conditions: outcome: dose series up to 50 µM unless noted; further: nearly all actives have a fitted effect of over 65% in size
Method in brief: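 NADPH consumption, followed by fluorescence at 340/450 nm between 0 and 15 min, reports GPX4 activity via coupled glutathione reductase (100 nM). Enzyme 200 nM was pre-exposed to compound 30 min; 0.5 mM cumene hydroperoxide and 1 mM GSH served as substrates.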

[4] = target: Catechol O-methyltransferase (Homo sapiens) (UniProt P21964); experiment: Confirmatory Screen for Target Class Profiling of Small Molecule Inhibitors of Methyltransferases (AID 1745852; calls by dose curve); conditions: MTase-Glo luminescence, SAH detection, recombinant enzyme; measured here: COMT max response; stronger effect = lower value
[5] = target: Guanidinoacetate N-methyltransferase (Homo sapiens) (UniProt Q14353); experiment: as above; conditions: MTase-Glo luminescence, SAH detection, recombinant enzyme; at 57.3 µM (top of the series)
[6] = target: Nicotinamide N-methyltransferase (Homo sapiens) (UniProt P40261); experiment: as above; conditions: MTase-Glo luminescence, SAH detection, recombinant enzyme; measured here: NNMT max response; stronger effect = lower value
[7] = target: Phenylethanolamine N-methyltransferase (Homo sapiens) (UniProt P11086); experiment: as above; conditions: MTase-Glo luminescence, SAH detection, recombinant enzyme; measured here: PNMT max response; stronger effect = lower value
[8] = NCATS anti-infectives library activity on HEK293 viability as a counter-qHTS vs the C. elegans viability qHTS (AID 1745854);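 further: HEK293 cells exposed to compounds for 24 hr before the viability read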
Method in brief: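 Cytotoxicity in human HEK293 cells is measured by ATP-dependent CellTiter-Glo luminescence following a 24 hr incubation with titrated library compounds at 37C. Top final concentration is 41.7 uM.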

[9] = target: Luciferin 4-monooxygenase (Photinus pyralis) (UniProt P08659); experiment: Primary firefly luciferase (FLuc) qHTS assay for identification of artifact compounds. (AID 1845220); further: nearly all actives have a fitted effect of over 60% in size
Method in brief: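 Cell-free, 1536-well qHTS. Buffer pH 7.6 with 0.01% Tween-20 and 0.05% BSA; 10 uM D-luciferin, 10 uM ATP; 10 nM P. pyralis luciferase; luminescence after 5 min.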

[10] = Primary fluorescence-based thiol-reactive (MSTI) qHTS assay for identification of artifact compounds. (AID 1845221);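 further: thiol-reactive compounds lower the probe fluorescence signal; nearly all actives have a fitted effect of over 65% in size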
Method in brief: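 Compounds were incubated 1 h at room temperature in the dark with the MSTI probe (4 uM) in PBS pH 7.4, 2% DMSO. Signals were normalized between Acetyl-MSTI and MSTI.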

Sequence of Nicotinamide N-methyltransferase (Homo sapiens) (P40261 whole entry, looked up): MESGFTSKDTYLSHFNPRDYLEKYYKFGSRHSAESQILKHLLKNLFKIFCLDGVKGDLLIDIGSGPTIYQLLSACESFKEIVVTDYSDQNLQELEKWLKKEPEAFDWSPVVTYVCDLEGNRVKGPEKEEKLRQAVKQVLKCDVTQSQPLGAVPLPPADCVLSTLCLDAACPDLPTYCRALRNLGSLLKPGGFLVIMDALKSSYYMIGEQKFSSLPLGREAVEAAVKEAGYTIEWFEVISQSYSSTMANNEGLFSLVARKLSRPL
Sequence of Phospholipid hydroperoxide glutathione peroxidase GPX4 (Homo sapiens) (P36969 whole entry, looked up): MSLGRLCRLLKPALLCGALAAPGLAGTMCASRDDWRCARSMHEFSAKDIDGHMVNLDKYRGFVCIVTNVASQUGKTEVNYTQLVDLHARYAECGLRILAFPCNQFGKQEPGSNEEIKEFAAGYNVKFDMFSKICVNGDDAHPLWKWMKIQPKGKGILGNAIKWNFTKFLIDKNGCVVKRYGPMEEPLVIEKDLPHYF
Sequence of Catechol O-methyltransferase (Homo sapiens) (P21964 whole entry, looked up): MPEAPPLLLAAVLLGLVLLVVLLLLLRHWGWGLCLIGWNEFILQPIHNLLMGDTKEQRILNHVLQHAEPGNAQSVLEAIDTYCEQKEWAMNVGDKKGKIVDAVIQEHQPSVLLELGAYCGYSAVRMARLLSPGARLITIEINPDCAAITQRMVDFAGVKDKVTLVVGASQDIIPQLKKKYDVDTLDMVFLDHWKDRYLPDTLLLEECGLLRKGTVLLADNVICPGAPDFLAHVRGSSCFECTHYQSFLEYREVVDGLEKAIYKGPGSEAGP
Sequence of Metallo-beta-lactamase type 2 (Klebsiella pneumoniae) (C7C422 whole entry, looked up): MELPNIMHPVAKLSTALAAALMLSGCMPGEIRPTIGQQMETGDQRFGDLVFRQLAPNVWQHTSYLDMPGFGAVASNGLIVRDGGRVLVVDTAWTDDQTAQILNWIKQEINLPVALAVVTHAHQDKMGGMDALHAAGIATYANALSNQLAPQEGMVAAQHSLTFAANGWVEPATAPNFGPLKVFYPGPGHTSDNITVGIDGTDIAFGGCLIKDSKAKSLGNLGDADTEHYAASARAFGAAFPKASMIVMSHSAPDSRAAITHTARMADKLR
Sequence of Phenylethanolamine N-methyltransferase (Homo sapiens) (P11086 whole entry, looked up): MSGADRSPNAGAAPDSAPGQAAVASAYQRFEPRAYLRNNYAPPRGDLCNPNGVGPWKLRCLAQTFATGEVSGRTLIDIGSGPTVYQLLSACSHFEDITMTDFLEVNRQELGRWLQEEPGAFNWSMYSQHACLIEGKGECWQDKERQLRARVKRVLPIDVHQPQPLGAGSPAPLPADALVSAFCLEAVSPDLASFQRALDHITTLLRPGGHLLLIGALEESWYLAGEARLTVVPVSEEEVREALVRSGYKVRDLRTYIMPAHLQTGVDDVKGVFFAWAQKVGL
Sequence of Glutathione peroxidase 1 (Homo sapiens) (P07203 whole entry, looked up): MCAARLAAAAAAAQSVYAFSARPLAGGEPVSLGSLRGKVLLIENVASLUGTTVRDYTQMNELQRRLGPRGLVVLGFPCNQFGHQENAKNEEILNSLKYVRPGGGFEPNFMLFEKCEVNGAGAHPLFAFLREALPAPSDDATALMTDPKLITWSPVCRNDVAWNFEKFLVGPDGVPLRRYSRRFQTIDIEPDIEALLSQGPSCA

## O=C(O)CCCCCCCC(=O)O
[1]
  Potency: inactive
[2]
  Potency: inactive
[3]
  outcome: inactive

## CCCN(CCC)CCc1cccc2c1CC(=O)N2
[4]
  activity: 9.88%
[5]
  activity change, negative = inhibition: 6.02%
[6]
  activity: 1.36%
[7]
  activity: 4.72%
[1]
  Potency: inactive
[2]
  Potency: inactive
[3]
  outcome: inactive

## NC(N)=N/N=C/c1c(Cl)cccc1Cl
[4]
  activity: -0.724%
[5]
  activity change, negative = inhibition: 0.25%
[6]
  activity: -52.2%
[7]
  activity: -1.71%
[1]
  Potency: inactive
[2]
  Potency: inactive
[3]
  outcome: inactive

## OCCN1CCN(CCCN2c3ccccc3C=Cc3ccccc32)CC1
[8]
  outcome: inactive
[1]
  Potency: inactive
[2]
  Potency: inactive
[3]
  outcome: inactive

## CN(C)CCCN1c2ccccc2Sc2ccc(C(F)(F)F)cc21
[8]
  outcome: inactive
[2]
  Potency: inactive
[3]
  outcome: inactive

## NC1=NCC2c3ccccc3Cc3ccccc3N12 (centres undefined)
[4]
  activity: -1.67%
[5]
  activity change, negative = inhibition: 4.05%
[6]
  activity: -14.5%
[7]
  activity: -3.06%
[1]
  Potency: inactive
[2]
  Potency: inactive
[3]
  outcome: inactive

## O=C(O)CN(CCN(CC(=O)O)CC(=O)O)CCN(CC(=O)O)CC(=O)O
[1]
  Potency: 2820 nM (active)
[2]
  Potency: inactive
[3]
  outcome: inactive

## NC/C=C/C(=O)O
[1]
  Potency: inactive
[2]
  Potency: inactive
[3]
  outcome: inactive

## Nc1nc(N)c2nc(-c3ccccc3)c(N)nc2n1
[8]
  outcome: inactive
[2]
  Potency: 2860 nM (active)
[3]
  outcome: inactive

## COc1cc2c(cc1OC)-c1cc(=Nc3c(C)cc(C)cc3C)n(C)c(=O)n1CC2
[1]
  Potency: inactive
[2]
  Potency: inactive
[3]
  outcome: inactive

## Cc1nc2sccn2c(=O)c1CCN1CCC(=C(c2ccc(F)cc2)c2ccc(F)cc2)CC1
[1]
  Potency: inactive
[2]
  Potency: inactive
[3]
  outcome: inactive

## O=C(O)CN(CCOCCOCCN(CC(=O)O)CC(=O)O)CC(=O)O
[1]
  Potency: inactive
[2]
  Potency: inactive
[3]
  outcome: inactive

## CN(C)CC[C@@H](c1ccc(Br)cc1)c1ccccn1
[4]
  activity: -5.16%
[5]
  activity change, negative = inhibition: 1.79%
[6]
  activity: -23.7%
[7]
  activity: 0.473%
[2]
  Potency: inactive
[3]
  outcome: inactive

## CNCCCN1c2ccccc2CCc2ccccc21
[8]
  outcome: inactive
[1]
  Potency: inactive
[2]
  Potency: inactive
[3]
  outcome: inactive

## Cc1nc2ccccn2c(=O)c1CCN1CCC(C(=O)c2ccc(F)cc2)CC1
[1]
  Potency: inactive
[2]
  Potency: inactive
[3]
  outcome: inactive

## COC(=O)C1=C(C)NC(C)=C(C(=O)OC(C)(C)CN(C)CCC(c2ccccc2)c2ccccc2)C1c1cccc([N+](=O)[O-])c1 (centres undefined)
[1]
  Potency: inactive
[2]
  Potency: inactive
[3]
  outcome: inactive

## CC(=O)OC(C)C[N+](C)(C)C (centres undefined)
[1]
  Potency: inactive
[2]
  Potency: inactive
[3]
  outcome: inactive

## CCCN1C[C@H](CSC)C[C@@H]2c3cccc4[nH]cc(c34)C[C@H]21
[4]
  activity: -0.209%
[5]
  activity change, negative = inhibition: 5.03%
[6]
  activity: -3.93%
[7]
  activity: 0.569%
[1]
  Potency: inactive
[2]
  Potency: inactive
[3]
  outcome: inactive
[9]
  outcome: inactive
[10]
  outcome: inactive

## CCC(=O)c1ccc2c(c1)N(CCCN(C)C)c1ccccc1S2
[4]
  activity: 6.41%
[5]
  activity change, negative = inhibition: 4.3%
[6]
  activity: -51.8%
[7]
  activity: -2.93%
[2]
  Potency: inactive
[3]
  outcome: inactive

## CCc1cccc(N(C)C(N)=Nc2cccc3ccccc23)c1
[4]
  activity: -0.0494%
[5]
  activity change, negative = inhibition: 4.76%
[6]
  activity: -4.43%
[7]
  activity: 1.17%
[2]
  Potency: inactive
[3]
  outcome: inactive

## C[C@H](CS)C(=O)N1CCC[C@H]1C(=O)O
[8]
  outcome: inactive
[2]
  Potency: inactive
[3]
  outcome: inactive

## NCCCNCCSP(=O)(O)O
[1]
  Potency: inactive
[2]
  Potency: inactive
[3]
  outcome: inactive

## COCCOC(=O)C1=C(C)NC(C)=C(C(=O)OC(C)C)C1c1cccc([N+](=O)[O-])c1 (centres undefined)
[1]
  Potency: inactive
[2]
  Potency: inactive
[3]
  outcome: inactive

## COc1ccc(CCN(C)CCCC(C#N)(c2cc(OC)c(OC)c(OC)c2)C(C)C)cc1OC (centres undefined)
[1]
  Potency: inactive
[2]
  Potency: inactive
[3]
  outcome: inactive

## COc1cc(C(=O)OCCCN2CCCN(CCCOC(=O)c3cc(OC)c(OC)c(OC)c3)CC2)cc(OC)c1OC
[4]
  activity: -6.42%
[5]
  activity change, negative = inhibition: 9.88%
[6]
  activity: -4.53%
[7]
  activity: 1.01%
[1]
  Potency: inactive
[2]
  Potency: inactive
[3]
  outcome: inactive

## COCCCC/C(=N\OCCN)c1ccc(C(F)(F)F)cc1
[1]
  Potency: inactive
[2]
  Potency: inactive
[3]
  outcome: inactive

## CC1=C(C)C(=O)C(CCCCC#CCCCC#CCO)=C(C)C1=O
[4]
  activity: 4.09%
[5]
  activity change, negative = inhibition: 4.63%
[6]
  activity: -9.42%
[7]
  activity: 5.31%
[1]
  Potency: inactive
[2]
  Potency: inactive
[3]
  outcome: inactive

## C=CCc1ccccc1OCC(O)CNC(C)C (centres undefined)
[8]
  outcome: inactive
[2]
  Potency: inactive
[3]
  outcome: inactive

## CC(=O)Nc1nnc(S(N)(=O)=O)s1
[8]
  outcome: inactive
[1]
  Potency: inactive
[2]
  Potency: inactive
[3]
  outcome: inactive

## COC(=O)[C@@H](N)Cc1ccc(O)c(O)c1
[4]
  activity: 134%
[5]
  activity change, negative = inhibition: 1.23%
[6]
  activity: 4.06%
[7]
  activity: 5.34%
[1]
  Potency: inactive
[2]
  Potency: inactive
[3]
  outcome: inactive

## c1cnc(N2CCN(Cc3ccc4c(c3)OCO4)CC2)nc1
[1]
  Potency: inactive
[2]
  Potency: inactive
[3]
  outcome: inactive

## CCc1c(C)[nH]c2c1C(=O)C(CN1CCOCC1)CC2 (centres undefined)
[4]
  activity: 6.21%
[5]
  activity change, negative = inhibition: -2.7%
[6]
  activity: -7.58%
[7]
  activity: 4.21%
[2]
  Potency: inactive
[3]
  outcome: inactive

## NC(N)=NC(=O)Cc1c(Cl)cccc1Cl
[1]
  Potency: inactive
[2]
  Potency: inactive
[3]
  outcome: inactive
